Binding signal data for 42 sequences are collected here from paper PMC7819943, “Rice protein-binding microarrays: a tool to detect cis-acting elements near promoter regions in rice”.

In all, about 39,000 sequences were measured (“fluorescence intensity (a.u.)”: median about 4,300, highest 2% from about 39,000 on). The sample as a whole holds a higher share of the highest values than the screen did.

This assay concerns the target T1, OsSMF1 (Oryza sativa, UniProt Q6ZLB0 1-436).
T1 sequence: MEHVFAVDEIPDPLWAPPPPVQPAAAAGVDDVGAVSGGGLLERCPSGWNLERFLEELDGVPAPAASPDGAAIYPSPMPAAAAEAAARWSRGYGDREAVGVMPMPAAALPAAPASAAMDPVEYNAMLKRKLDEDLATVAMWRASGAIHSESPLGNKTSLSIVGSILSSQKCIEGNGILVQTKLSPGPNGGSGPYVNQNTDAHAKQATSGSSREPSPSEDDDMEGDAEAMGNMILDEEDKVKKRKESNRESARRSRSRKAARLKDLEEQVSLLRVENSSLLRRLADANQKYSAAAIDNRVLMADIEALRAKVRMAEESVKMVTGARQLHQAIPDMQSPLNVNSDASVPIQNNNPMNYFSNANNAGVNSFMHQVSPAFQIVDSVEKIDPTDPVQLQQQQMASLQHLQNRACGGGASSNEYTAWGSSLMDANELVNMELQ
Description: protein-binding microarray (RPBM); PBS, 2% BSA, 51.3 ng/ul salmon testes DNA, 50 uM zinc acetate, 200 nM TF, 25 C, 1 h; high values mean tight binding. The conditions noted are these: protein: recombinant; tags: N-terminal polyhistidine and DsRed monomer fusion (pET32a); chain copies: 2; label: CyDye5-dUTP incorporated in the synthesized complementary strand; 3' TTTTT single-stranded linker to array surface; dsDNA, one strand shown. The method in brief:
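The binding signal for each feature is its fluorescence intensity in arbitrary units. An Axon 4000B scanner was used to read a custom Agilent array that had been made double-stranded with Cy5-dUTP primer extension, blocked with 2% BSA, incubated at 25 °C for 1 h with 200 nM protein in PBS, 2% BSA, salmon testes DNA and 50 µM zinc acetate, and washed. The protein was an N-terminal polyhistidine–DsRed transcription factor fusion from E. coli BL21-CodonPlus, purified on Ni–NTA.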
As to “CCGAGTGACGATGCAGCTGAGTCGGAGCGCAGCACGACTTCGGAGTCACCTAGTGCAG”, the binding signal is 4290 fluorescence intensity (a.u.).
In the case of “ATATGGCCTTCGGTGGTATCCACGTAGAGCTTTACGTTAACGGAGTCACCTAGTGCAG” it was 4810 fluorescence intensity (a.u.); in that of “AAAGGATGATATTTATTCGATCCTTGTTCGAATGTAGACTCGGAGTCACCTAGTGCAG”, 55700 fluorescence intensity (a.u.); in that of “GGGAGGAAGAAGAAAGGGAGAGAGAGGGGATGACATGTGGCGGAGTCACCTAGTGCAG”, 5680 fluorescence intensity (a.u.).
With “ACATCATCGGCTACGTCAGGTCCAGCGCCGCCGCCAAGGCCGGAGTCACCTAGTGCAG”, the binding signal was 6640 fluorescence intensity (a.u.).
In the case of “TGAACCGGCCGGTTTTCATGTGAACCGTGAACCGTAATAACGGAGTCACCTAGTGCAG” it was 3240 fluorescence intensity (a.u.).
Then “CGCTGCGGGGAGTCGGCGCTTCGTCGGAGGCGGCGGGGCGCGGAGTCACCTAGTGCAG”, with 3230 fluorescence intensity (a.u.); and “CACGGCCTCACCTCCCAGCCCGCGAGCACCGGCGGACGGACGGAGTCACCTAGTGCAG”, with 42400 fluorescence intensity (a.u.); and “CAAAAGCCTCGCCGCGCACCACCACCCAGCTCTCTCCACTCGGAGTCACCTAGTGCAG”, with 3640 fluorescence intensity (a.u.).
Then “AGTCTCTAACTAAACACCATATATCTCTATTAATTACTACCGGAGTCACCTAGTGCAG”, with 16000 fluorescence intensity (a.u.); and “AATGTTTGGGTTCGAATTTAGTGGGTGGGTTTGGAGTTTGCGGAGTCACCTAGTGCAG”, with 4670 fluorescence intensity (a.u.); and “TGGCGGTTTGGAAGGCGGTTTTGGCTGACGTGGCGTCTACCGGAGTCACCTAGTGCAG”, with 43800 fluorescence intensity (a.u.).
Turning to “ACACCATGCGTATGATGCAATACCTATTGACTCCATTGAACGGAGTCACCTAGTGCAG”, the binding signal was 3380 fluorescence intensity (a.u.).
Regarding “CAACACCCGTCCGCCAGAGAAGACCATCGTGACGCCACTCCGGAGTCACCTAGTGCAG”, the binding signal is 4880 fluorescence intensity (a.u.).
Then “GGTTTAGACGTGGCGGTGGTGGGTGGCGTACGTTTGGGTTCGGAGTCACCTAGTGCAG”, with 5180 fluorescence intensity (a.u.); and “CACACTGAGTCAGCTGCCACGTCGGATAAAACCGGAGTCACGGAGTCACCTAGTGCAG”, with 10500 fluorescence intensity (a.u.); and “TTTAATTCAAATGCCAGCTAAGCGCTACGTCAACCCTACACGGAGTCACCTAGTGCAG”, with 15500 fluorescence intensity (a.u.).
Then “CTTGTGGCCGGCGCAGCCGCCGCACCCCTCCGACGTGTTCCGGAGTCACCTAGTGCAG”, with 5380 fluorescence intensity (a.u.).
Then “ATCTCCATCGCTGGCGACGGCGAGCATCGCATCGCATCGCCGGAGTCACCTAGTGCAG”, with 3150 fluorescence intensity (a.u.); and “TGGGTCCCTCCATGCTGAGTCAGCTTGTCAATCGGGTCAACGGAGTCACCTAGTGCAG”, with 21900 fluorescence intensity (a.u.); and “TCTCGCCTACCACCAAGCTCATCTCGTTTCGTTAGCTACCCGGAGTCACCTAGTGCAG”, with 41600 fluorescence intensity (a.u.).
As to “ACCGACGTTTAATCCCTGAGAGCCAGCCGTTGGCTGTGTACGGAGTCACCTAGTGCAG”, the binding signal was 65500 fluorescence intensity (a.u.).
“GTCGGATCCCCGCGCAATCATACACACGTGTCGCCGTCGCCGGAGTCACCTAGTGCAG”: the binding signal was 8730 fluorescence intensity (a.u.).
Then “ATAAAGACCTAGTCAATGGAGTGCCACGTAGGCACCACGTCGGAGTCACCTAGTGCAG”, with 39000 fluorescence intensity (a.u.); and “CAAGAGATAAGGAGCAATCGATCCAGCGTGGCGGCATGCACGGAGTCACCTAGTGCAG”, with 3470 fluorescence intensity (a.u.); and “CACGGGGTGGTCGCGGGTCACAGTGACGGACGGTGCACGGCGGAGTCACCTAGTGCAG”, with 20200 fluorescence intensity (a.u.).
Then “ACAGGAATATCTCTTCGAGGGATTAAAATTCACTCCCACTCGGAGTCACCTAGTGCAG”, with 50800 fluorescence intensity (a.u.); and “TGTGCTCAGCCTTAATTAATTAATCGAGCGAGTCATAAGCCGGAGTCACCTAGTGCAG”, with 3460 fluorescence intensity (a.u.); and “GGATTTAACACTAGAGACCCTAATTTTGCTGCTCAGGCGACGGAGTCACCTAGTGCAG”, with 28500 fluorescence intensity (a.u.).
Then “TGGTCACTGCAGCAGGTTCAGGACAAAGCAACCTGTTTCTCGGAGTCACCTAGTGCAG”, with 3600 fluorescence intensity (a.u.); and “TTCATGCGCCCACATGACGTAGTGAATTAGTGGACTATGTCGGAGTCACCTAGTGCAG”, with 4570 fluorescence intensity (a.u.).
In the case of “GGTCTGGCGATGGAGCCTCCCGCCGGAGACGCCGCGCCGTCGGAGTCACCTAGTGCAG”, the binding signal is 3540 fluorescence intensity (a.u.).
In the case of “ACCCATATAATTAAGGTGCCAATGCTGCTAATACTCTCTCCGGAGTCACCTAGTGCAG” it was 46100 fluorescence intensity (a.u.).
On to “CCAGATATCTTTTACTAAAGGATGGAAATGAGGCGTAATTCGGAGTCACCTAGTGCAG”, for which the binding signal is 29100 fluorescence intensity (a.u.).
Then “TCTCTCTCTCTCTCGCCATCGTCACTGCGGCTGCTGCTGCCGGAGTCACCTAGTGCAG”, with 3810 fluorescence intensity (a.u.); and “CACAAATGAAGAAACAAGGTGTTGCATCACCAGTCATGGGCGGAGTCACCTAGTGCAG”, with 6740 fluorescence intensity (a.u.).
Take “AACATGATTTAACAGGTAACAGTCGCCCATGCCATTCTTGCGGAGTCACCTAGTGCAG”: the binding signal was 3350 fluorescence intensity (a.u.).
In the case of “CATTCCTCTCTTTCCCCTCATCCCTATAAATCCAACATTTCGGAGTCACCTAGTGCAG” it was 3440 fluorescence intensity (a.u.); in that of “GCTAGCACTCGCCTCCCTCTGCGCCCACGCCACGCTGTGGCGGAGTCACCTAGTGCAG”, 4110 fluorescence intensity (a.u.).
In the case of “TCCAAGCCGTCCACTCCCCTCCGATCCAACGGTCCAAACCCGGAGTCACCTAGTGCAG” it was 21800 fluorescence intensity (a.u.); in that of “TTGAGTCAGTAGTGTTGACAACGGTCAAGGTGCCACGTCACGGAGTCACCTAGTGCAG”, 26100 fluorescence intensity (a.u.).
Consider “TAAAATCTAGATGCAATGAGTTATTTCATATGATTTGAAACGGAGTCACCTAGTGCAG”, for which the binding signal was 17000 fluorescence intensity (a.u.).
